Potency and affinity values are given separately. Activity calls are given as the source filed them.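 Rule for the calls: active = falling ATP light signal with a fitted half-maximal concentration at most twice the highest valid tested dose; inconclusive = flat fit with moderate signal loss, or poor fit; inactive = the rest.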
assay: ATP-based viability loss in HepG2 cells – cell-based, CellTiter-Glo luminescence, dry powder, set 3, cytotoxicity control, dose response (AID 720594); conditions: 72 h; series mostly up to 26 µM

Structure (SMILES)	outcome
O=C(CSc1ccc(-c2ccccn2)nn1)NC1CCCCC1	inactive
Nc1nc(-c2ccccn2)nc(N)c1Cc1ccc(Cl)cc1Cl	inactive
Cc1cccc(NC(=O)CSc2ccc(-c3ccccn3)nn2)c1C	inactive
CC1CCN(S(=O)(=O)c2ccc(C(=O)Nc3nnc(-c4ccco4)o3)cc2)CC1	inactive
Cc1nnc(NC(=O)c2ccc(S(=O)(=O)N3CCCCC3)cc2)o1	inactive
O=C(Nc1nnc(C2=COCCO2)o1)c1ccc(S(=O)(=O)N2CCCCC2)cc1	inactive
c1ccc(-c2nc(-c3ccncc3)n[nH]2)nc1	inactive
O=C(Nc1nnc(-c2ccc(F)cc2)o1)c1ccc(S(=O)(=O)N2CCCCC2)cc1	inactive
O=C(CSc1ccc(-c2ccccn2)nn1)N1CCCC1	inactive
Cc1c(C(=O)N(C)C)sc2nc(-c3ccccn3)[nH]c(=O)c12	inactive
Cc1ccc(C(=O)Nc2nc(-c3ccccn3)cs2)o1	inactive
FC(F)(F)c1cc(-c2nn[nH]n2)cc(C(F)(F)F)c1	inactive
CC1CC(C)CN(S(=O)(=O)c2ccc(C(=O)Nc3nnc(C4=COCCO4)o3)cc2)C1 (stereo not drawn)	inactive
O=C(CSc1n[nH]c(-c2ccccn2)n1)Nc1ccc(Cl)cc1	inactive
CCCCC(=O)NC(c1ccco1)c1ccc2cccnc2c1O (stereo not drawn)	inactive
O=C(CSc1ccc(-c2ccccn2)nn1)Nc1nccs1	inactive
CC1CCN(S(=O)(=O)c2ccc(C(=O)Nc3nnc(-c4ccno4)o3)cc2)CC1	inactive
O=C(Nc1nc(-c2ccccn2)cs1)c1ccc(S(=O)(=O)N2CCOCC2)cc1	inactive

From PubChem BioAssay AID720594 (Broad Institute, 2013)
